# Compound activity from PubChem.
# Compounds with a hit are over-represented: about 2.4% of the library has one in this group of screens.
# NOD2-RIPK2 inh: NOD2-RIPK2 protein interaction inhibition. inhibition, % at 4.98 µM. AID 624267. O43353. actives 0.38% (n = 360,000). CHO BLA complementation NOD2-RIPK2, CCF4 ratio; in the data active = inhibition above about 21%;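 also: 0% = vehicle only and 100% = reference blocker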
# TLR9-MyD88 block: TLR9-MyD88 interaction inhibition. Q9NR96+Q99836. CHO BLA complementation TLR9-MyD88, CCF4 FRET ratio. inhibition, % at 4.98 µM. actives 0.21% (n = 340,000). AID 504734;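 active = inhibition above the mean over all tested compounds plus 3 SD, cut at about 21% in these data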;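 also: 0% = DMSO only wells and 100% = clavulanate BLA inhibitor control wells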
# CRFBP-R2 block: blocks CRF-induced signaling of the CRF-BP/CRF-R2 complex | HEK293 CRF-R2/CRF-BP, CRF-induced calcium fluorescence | inhibition, % at 11.8 µM | actives 0.59% (n = 350,000) | AID 588475;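 active = inhibition of the ligand-induced calcium signal above about 50% at the single tested concentration, limit read from the data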
# m5-HT2A agonist: mouse HTR2A agonism via beta-arrestin recruitment; P35363; CHO-K1 mHTR2A beta-arrestin complementation, luminescence; percent of 30 µM serotonin response; activation, % at 7.6 µM; actives 0.66% (n = 360,000); AID 624169;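 active = activation above a run cutoff, the mean activation of all tested compounds plus 3 SD, cut at about 14% in these data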;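 also: 0% = plate median of compound wells and 100% = 30 µM serotonin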
# ABHD5-PLIN5 inh: inhibitors of human ABHD5-perilipin-5 interaction. Q00G26+Q8WTS1. Split G. princeps luciferase complementation, luminescence, 4 h. inhibition, % at 4 µM. actives 0.78% (n = 360,000);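 active = inhibition above the mean inhibition across every tested compound plus 3 SD, cut at about 22% in these data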;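 also: 0% = DMSO only wells and the 100% control is not disclosed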
# TLR4 MyD88 comp: TLR4-MyD88 interaction inhibition in cells | AID 861 | HeLa CL3-4 TLR4/MyD88 BLA complementation, FRET ratio | actives 0.18% (n = 200,000) | inhibition, % at 8.4 µM | O00206+Q99836; in the data active = inhibition above about 25%;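 also: 0% = vehicle and 100% = reference inhibitor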
# ABHD5-PLIN5 conf: ABHD5-PLIN5 interaction inhibition, confirmed; actives 67% (n = 2,200); biochemical ABHD5-PLIN5 interaction, luminescence; shares compounds with ABHD5-PLIN5 inh; inhibition, % at 4 µM; in the data active = inhibition above about 23%;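 also: 0% = DMSO vehicle wells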
# HNF4 counter: HNF4 split-luciferase signal hit, counter-screen. actives 77% (n = 2,200). shares compounds with ABHD5-PLIN5 inh. inhibition, % at 4 µM. HNF4 dimerization, luminescence, biochemical;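 active = mean inhibition across replicate wells exceeding the computed hit threshold, cut at about 13% in these data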;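 also: light from luciferase halves that rejoin when HNF4 fusion proteins dimerize; 0% = DMSO only wells and the 100% control is not given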
# NOD2 RIPK2 conf: NOD2-RIPK2 interaction inhibition confirmed | shares compounds with NOD2-RIPK2 inh | CHO cells, NOD2-RIPK2 BLA complementation, CCF4 FRET | inhibition, % at 4.98 µM | actives 70% (n = 1,200);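 active = mean inhibition across replicates above a set limit taken from the earlier primary screen, cut at about 21% in these data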;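 also: 0% = DMSO-only wells and the high end = clavulanate BLA-blocked wells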
# BLA counter: counter-screen for NOD2-RIPK2 interaction inhibitors: BLA reporter; shares compounds with NOD2-RIPK2 inh; CHO BLA reporter, CCF4 FRET ratio, counterscreen; inhibition, % at 4.98 µM; actives 57% (n = 1,200);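 active = mean inhibition above the low-control mean inhibition plus three low-control SD, cut at about 11% in these data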;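 also: 0% = DMSO only wells and 100% = clavulanate high control wells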
# * = called active by the depositor; x = not tested or not shown.
SMILES,NOD2-RIPK2 inh,TLR9-MyD88 block,CRFBP-R2 block,m5-HT2A agonist,ABHD5-PLIN5 inh,TLR4 MyD88 comp,ABHD5-PLIN5 conf,HNF4 counter,NOD2 RIPK2 conf,BLA counter
COC(=O)c1ccc2c(c1)C(C)(C)C(/C=C/c1ccc(O)cc1)=[N+]2C,26*,16,-137,-5,71*,-5,102*,101*,71*,-5
COc1cc2sc(-c3ccc(S(C)(=O)=O)cc3)c(C(=O)NCCCCO)c2cc1OC,-8,-9,3,3,6,x,x,x,x,x
O=C(/C=C/c1ccc([N+](=O)[O-])cc1)NCc1ccco1,-8,2,-4,-4,1,-4,x,x,x,x
CCOC(=O)/C=C/c1cccc(C)c1O,-1,x,x,0,-2,x,x,x,x,x
O=c1ccc2ccccc2c2ccccc12,43*,x,x,-1,87*,x,97*,104*,41*,-3
O=C(NCc1cccnc1)/C(=C\c1ccc(-c2cccc(Cl)c2)o1)S(=O)(=O)c1ccccc1,35*,13,-14,-2,82*,-3,97*,88*,48*,4
O=C1/C(=C\c2ccccc2)CN(C(=O)CCN2CCCCC2)C/C1=C/c1ccccc1,36*,12,-36,-10,98*,x,103*,108*,55*,1
CC1(C(=O)NCC2CC2)Cc2c(-c3cccc(C(F)(F)F)c3)ccnc2O1 (stereo not given),8,x,x,5,-7,x,x,x,x,x
COc1ccc(-c2nn(-c3ccccc3)cc2/C=C/C(=O)OCC(=O)Nc2ccc(C#N)cc2)cc1,-4,1,8,1,2,-3,x,x,x,x
CCN(CC)CCC(=O)N1C/C(=C/c2ccccc2)C(=O)/C(=C\c2ccccc2)C1,24*,11,12,0,97*,x,102*,103*,47*,-1
O=C1N/C(=C/c2ccc(N3CCOCC3)o2)C(=O)N1c1cccc(Cl)c1,33*,11,70*,3,70*,11,71*,100*,22*,9
CCCS(=O)(=O)NC(=O)C1(C)CCN(C(=O)c2ccc(OC)cc2)C1 (stereo not given),-6,x,x,4,-4,x,x,x,x,x
CC(C)(C)NCC(=Cc1ccccc1)C(=O)c1ccccc1,27*,-2,8,-6,41*,x,69*,54*,24*,3
COC(=O)c1ccc2c(c1)C(C)(C)C(/C=C/c1ccc(OC)c(OC)c1OC)=[N+]2C,26*,2,28,-1,47*,15,101*,101*,88*,6
C=CC(=O)N1C/C(=C/c2ccc(F)cc2)C(=O)/C(=C\c2ccc(F)cc2)C1,54*,16,-32,-6,100*,x,102*,105*,64*,9
Cc1cc(NC(=O)CCCS(=O)(=O)c2nc(-c3cccs3)cc(C(F)(F)F)n2)no1,68*,20,9,2,47*,23,74*,100*,43*,15*
COc1cc(/C=C/[N+](=O)[O-])ccc1OC(=O)/C=C/c1ccc(F)cc1,38*,1,-15,-3,30*,x,49*,73*,56*,-2
CCOC(=O)[C@]12CCCC=C1N(CCC1=CCCCC1)C(=O)[C@H](CC(=O)NCc1ccc(OC)c(OC)c1)C2,5,x,x,-3,3,x,x,x,x,x
CC(CN1CCCCC1)NC(=O)c1scnc1-c1ccccc1 (stereo not given),-4,x,x,-3,-5,x,x,x,x,x
O=C(CSc1nc2ccc(Nc3nc(N4CCOCC4)nc(N4CCOCC4)n3)cc2s1)Nc1ccccc1Cl,6,-8,9,7,7,x,x,x,x,x
CC(=O)N1CCN(c2nc(N)c(C#N)c(CC#N)c2C#N)CC1,8,-11,3,2,13,x,x,x,x,x
CCCN(C)C[C@@H]1Oc2ncc(Br)cc2C(=O)N([C@@H](C)CO)C[C@H]1C,-2,-2,6,-1,-3,x,x,x,x,x
Cc1cccc(-c2ccc3[nH]c4c(c3c2)CCN2C[C@@H]([C@H](C)OC(=O)Nc3ccccc3C)[C@@H](N(C)C(=O)Nc3ccccc3C)C[C@@H]42)c1,16,-7,-7,-7,2,x,x,x,x,x
Cc1ccc(-c2nn(-c3ccccc3)cc2CN(Cc2ccccc2)C(=O)c2ccco2)o1,36*,8,18,-3,38*,-3,15,21*,2,-7
CCCc1nnc(NC(=O)c2nc(S(=O)(=O)Cc3ccc(C)cc3)ncc2Cl)s1,32*,10,48,-1,44*,x,77*,53*,30*,18*
SMILES,NOD2-RIPK2 inh,TLR9-MyD88 block,CRFBP-R2 block,m5-HT2A agonist,ABHD5-PLIN5 inh,TLR4 MyD88 comp,ABHD5-PLIN5 conf,HNF4 counter,NOD2 RIPK2 conf,BLA counter
CCCN1C(=O)S/C(=C/c2ccc(N3CCOCC3)o2)C1=O,41*,15,-29,-1,83*,x,32*,93*,6,5
N#CC1=C(N)Oc2cc(O)ccc2C1c1cccnc1 (stereo not given),3,-3,-22,0,-3,-8,x,x,x,x
O=C(c1ccc(Br)cc1)C(CN1CCOCC1)c1ccccc1 (stereo not given),26*,14,-7,-4,29*,x,52*,94*,27*,-3
CCOC(=O)/C=C/S(=O)(=O)c1ccc(NC(C)=O)cc1,22*,23*,-8,-4,77*,11,78*,109*,54*,21*
C#CCOCCOCCOCCNc1nc(N2CCN(C(=O)CCCCCCCCCCNC(=O)[C@@H](CCC(=O)O)n3cc(CCCCCN)nn3)CC2)nc(N2CCN(C(=O)CCCCCCCCCCNC(=O)[C@H](CO)n3cc(CCCCCN)nn3)CC2)n1,-12,5,0,4,36*,x,9,2,x,x
COCCCNC(=O)CC1C[C@H](C(=O)N(C(C)C)C(C)C)[C@@]2(C)c3[nH]c4ccc(OC)cc4c3CCN2C1=O (stereo not given in full),0,-1,-2,5,-2,x,x,x,x,x
O=P(CCCCCCCCCP(=O)(c1ccccc1)c1ccccc1)(c1ccccc1)c1ccccc1,22*,3,2,-5,23*,0,-1,-1,16,3
S=C(NC1CCCCC1)N1CCN(Cc2ccccc2)CC1,8,9,-18,2,-1,-6,x,x,x,x
C#Cc1ccc(NC(=O)C2(C)CCN2C(=O)CC(c2ccccc2)c2ccccc2)cc1 (stereo not given),-2,x,x,5,-14,x,x,x,x,x
COc1ccccc1NC(=O)CNC(=O)Cn1c(C)cc2ccccc2c1=O,-15,-8,-2,-7,13,x,x,x,x,x
O=C(Nc1cccc(S(=O)(=O)C(F)(F)F)c1)[C@@H]1O[C@H](CO)[C@@H](O)[C@H]1O,13,x,x,4,-2,x,x,x,x,x
